Experimental data taken from publication PMC11995724, “Antibiotic target discovery by integrated phenotypic and activity-based profiling of electrophilic fragments” (Cell chemical biology, 2025).
The whole screen tested about 3,200 compounds, of which about 75 (2%) showed an effect of 50% or more. The sample as a whole holds a higher share of strong results than the screen did.

test system: T1, S. aureus MSSA476; set-up: species or system S. aureus MSSA476 (TSB) or V. cholerae SAD30 (LB); 384-well bacterial growth screen at 25 uM, OD600 relative to DMSO control; conditions: relative growth, OD600, TSB; 25 µM; inhibitor
T1 construct: MSSA476

SMILES | % of control remaining [%]
Cc1cc(C(=O)CCl)c(C)n1-c1ccc(C(C)C)cc1 [10-J12, 2-chloro-1-{2,5-dimethyl-1-[4-(propan-2-yl)phenyl]-1H-pyrrol-3-yl}ethan-1-one] | 5.3125
COC(=O)c1cccc(C(=O)CCl)c1 [10-I11, methyl 3-(2-chloroacetyl)benzoate] | 61.5625
COC(=O)c1c(C(=O)CCl)c(C)n(C(C)C)c1C [10-K21, methyl 4-(2-chloroacetyl)-2,5-dimethyl-1-(propan-2-yl)-1H-pyrrole-3-carboxylate] | 119.375
C[C@H]1CN(C(=O)CCl)CCN1C(=O)c1cscn1 [5-L05, 2-chloro-1-[(3S)-3-methyl-4-(1,3-thiazole-4-carbonyl)piperazin-1-yl]ethan-1-one] | 92.5319
N#CC(C(=O)CCl)=C1Nc2cc(Cl)ccc2S1 [10-O08, 4-chloro-2-(5-chloro-2,3-dihydro-1,3-benzothiazol-2-ylidene)-3-oxobutanenitrile] | 100
N#CC(=Cc1ccc(F)c(F)c1)C(=O)NC1CCCCC1 [9-J22, 2-cyano-N-cyclohexyl-3-(3,4-difluorophenyl)prop-2-enamide] | 94.0824
O=C(CCl)N1CCOc2c1cccc2C(F)(F)F [5-G08, 2-chloro-1-[8-(trifluoromethyl)-3,4-dihydro-2H-1,4-benzoxazin-4-yl]ethan-1-one] | 0.3643
Cc1nn(CC(C)C)c(Cl)c1C1CCCN1C(=O)C(C)Cl (stereo not shown) [7-P19, 2-chloro-1-{2-[5-chloro-3-methyl-1-(2-methylpropyl)-1H-pyrazol-4-yl]pyrrolidin-1-yl}propan-1-one] | 108.32
O=C1CCCc2cc(C(=O)CCl)ccc2N1 [10-M20, 7-(2-chloroacetyl)-2,3,4,5-tetrahydro-1H-1-benzazepin-2-one] | 137.5
C=CC(=O)N(CC)Cc1cn(C)nn1 [2-O09, N-ethyl-N-[(1-methyl-1H-1,2,3-triazol-4-yl)methyl]prop-2-enamide] | 106.527
CCOc1ccc(C=C(C#N)C(=O)Nc2cccc3ncccc23)cc1 [8-A07, 2-cyano-3-(4-ethoxyphenyl)-N-(quinolin-5-yl)prop-2-enamide] | 131.452
O=C(CCl)NCc1cc([N+](=O)[O-])ccc1O [4-A05, 2-chloro-N-[(2-hydroxy-5-nitrophenyl)methyl]acetamide] | 92.6155
O=C(CCl)c1sccc1Cl [10-K11, 2-chloro-1-(3-chlorothiophen-2-yl)ethan-1-one] | 10.3125
C=CC(=O)N(C)CC(=O)N1CCC2(CC1)CC2c1nnc(C(C)C)o1 (stereo not shown) [2-N22, N-methyl-N-(2-oxo-2-{1-[5-(propan-2-yl)-1,3,4-oxadiazol-2-yl]-6-azaspiro[2.5]octan-6-yl}ethyl)prop-2-enamide] | 98.8686
N#CC(=Cc1cc(F)ccc1F)C(=O)NC1CCCCC1 [8-G08, 2-cyano-N-cyclohexyl-3-(2,5-difluorophenyl)prop-2-enamide] | 64.3983
Cc1cc(C(=O)CCl)c(F)cc1F [10-O03, 2-chloro-1-(2,4-difluoro-5-methylphenyl)ethan-1-one] | 143.438
Cl.O=C(CCl)NC1CCN(Cc2ccccc2)CC1 [5-E19, N-(1-benzylpiperidin-4-yl)-2-chloroacetamide hydrochloride] | 109.654
CC(C)NC(=O)C(C#N)=Cc1cccc(Cl)c1Cl [9-C07, 2-cyano-3-(2,3-dichlorophenyl)-N-(propan-2-yl)prop-2-enamide] | 109.963
Cc1cc(C(=O)CCl)c(C)n1-c1ccc(Cl)c(C(F)(F)F)c1 [10-L18, 2-chloro-1-{1-[4-chloro-3-(trifluoromethyl)phenyl]-2,5-dimethyl-1H-pyrrol-3-yl}ethan-1-one] | 0.3125
CC(Cl)C(=O)N1CCCN(C(=O)c2cc(Cl)cn2C)CC1 (stereo not shown) [7-N07, 2-chloro-1-[4-(4-chloro-1-methyl-1H-pyrrole-2-carbonyl)-1,4-diazepan-1-yl]propan-1-one] | 91.6797
O=C(CCl)c1ccccn1 [10-J03, 2-chloro-1-(pyridin-2-yl)ethan-1-one] | 51.875
N#CC(=Cc1cc2ccccc2o1)C(=O)NCc1ccco1 [9-O08, 3-(1-benzofuran-2-yl)-2-cyano-N-[(furan-2-yl)methyl]prop-2-enamide] | 115.056
CC(=O)NCCc1cc(C(=O)CCl)ccc1F [10-O05, N-{2-[5-(2-chloroacetyl)-2-fluorophenyl]ethyl}acetamide] | 128.438

SMILES | % of control remaining [%]
N#CC(=Cc1cccc(Cl)c1Cl)C(=O)NCCc1ccccc1 [8-J06, 2-cyano-3-(2,3-dichlorophenyl)-N-(2-phenylethyl)prop-2-enamide] | 0.6639
O=C(CCl)Nc1cc(-n2cnnn2)ccc1Cl [6-A05, 2-chloro-N-[2-chloro-5-(1H-1,2,3,4-tetrazol-1-yl)phenyl]acetamide] | 78.1951
C=CC(=O)Nc1cc(NC(=O)C2CCC2)ccc1F [2-E10, N-[4-fluoro-3-(prop-2-enamido)phenyl]cyclobutanecarboxamide] | 111.749
C=CC(=O)N(CC)CC(=O)N1CCCC(F)(F)C1 [2-G14, N-[2-(3,3-difluoropiperidin-1-yl)-2-oxoethyl]-N-ethylprop-2-enamide] | 112.446
O=C(CCl)c1ccc(Oc2ccccc2)cc1 [10-G20, 2-chloro-1-(4-phenoxyphenyl)ethan-1-one] | -0.625
O=C(CCl)Nc1cccc(Oc2ccccc2)c1 [4-P19, 2-chloro-N-(3-phenoxyphenyl)acetamide] | 90.7099
C=CC(=O)N1CCC(Cn2nc(C)cc2C)CC1 [2-C17, 1-{4-[(3,5-dimethyl-1H-pyrazol-1-yl)methyl]piperidin-1-yl}prop-2-en-1-one] | 100.957
N#CC(=Cc1ccc2c(c1)OCO2)C(=O)NCc1ccccc1 [8-A09, 3-(1,3-dioxaindan-5-yl)-N-benzyl-2-cyanoprop-2-enamide] | 113.527
O=C(CCl)c1ccc2[nH]c(=O)[nH]c2c1 [10-I14, 5-(2-chloroacetyl)-2,3-dihydro-1H-1,3-benzodiazol-2-one] | 100.313
C=CC(=O)NCc1ncoc1C(F)(F)F [3-E18, N-{[5-(trifluoromethyl)-1,3-oxazol-4-yl]methyl}prop-2-enamide] | 106.922
O=C(CCl)c1c[nH]c2ccc(F)cc12 [10-O11, 2-chloro-1-(5-fluoro-1H-indol-3-yl)ethan-1-one] | 120.625
CC(Cl)C(=O)NCc1nn(-c2ccccc2)c2c1CCC2 (stereo not shown) [7-P05, 2-chloro-N-({1-phenyl-1H,4H,5H,6H-cyclopenta[c]pyrazol-3-yl}methyl)propanamide] | 91.9937
COc1cc(Cl)c(C)cc1N1C(=O)C=CC1=O [10-B15, 1-(4-chloro-2-methoxy-5-methylphenyl)-2,5-dihydro-1H-pyrrole-2,5-dione] | 91.875
N#CC(=Cc1cccc(F)c1)C(=O)Nc1cc(Cl)ccc1Cl [9-P03, 2-cyano-N-(2,5-dichlorophenyl)-3-(3-fluorophenyl)prop-2-enamide] | 107.865
C=CC(=O)Nc1cc(-c2ccco2)nn1C(C)(C)C [1-K19, N-[1-tert-butyl-3-(furan-2-yl)-1H-pyrazol-5-yl]prop-2-enamide] | 129.407
N#CC(C(=O)CCl)=C1NC(C23CC4CC(CC(C4)C2)C3)=CS1 [10-F14, 2-[4-(adamantan-1-yl)-2,3-dihydro-1,3-thiazol-2-ylidene]-4-chloro-3-oxobutanenitrile] | 42.1875
CCC(NC(=O)CCl)c1c(C)noc1C (stereo not drawn) [7-D03, 2-chloro-N-[1-(3,5-dimethyl-1,2-oxazol-4-yl)propyl]acetamide] | 95.4474
CC(Cl)C(=O)N[C@@H]1CCc2c(C#N)cccc21 (stereo partly drawn) [6-P14, 2-chloro-N-[(1R)-4-cyano-2,3-dihydro-1H-inden-1-yl]propanamide] | 122.927
CC(C)n1ccnc1C(=O)CCl [10-H10, 2-chloro-1-[1-(propan-2-yl)-1H-imidazol-2-yl]ethan-1-one] | 2.1875
Cc1ccc(C=C(C#N)C(=O)Nc2ccccc2Cl)s1 [9-C22, N-(2-chlorophenyl)-2-cyano-3-(5-methylthiophen-2-yl)prop-2-enamide] | 83.2959
CN(c1ccc(C(=O)CCl)cc1)S(C)(=O)=O [10-F19, N-[4-(2-chloroacetyl)phenyl]-N-methylmethanesulfonamide] | -0.3125
CC(O)=C(C#N)C(=O)Nc1ccc(C(F)(F)F)cc1 [9-A05, 2-cyano-3-hydroxy-N-[4-(trifluoromethyl)phenyl]but-2-enamide] | 71.6105
N#CC(=Cc1ccc([N+](=O)[O-])c(Cl)c1)C(=O)NC1CCCCC1 [8-B08, 3-(3-chloro-4-nitrophenyl)-2-cyano-N-cyclohexylprop-2-enamide] | 29.8755
